# Laboratory results as given in PubChem BioAssay AID588727 (Southern Research Specialized Biocontainment Screening …, 2011).
# Out of some 350,000 compounds screened, about 450 (0.13%) were called active. The rule behind the calls is not given here. A selection follows. Results with a measured potency or affinity are listed apart.
# Assay: inhibitors of VEEV TC-83 cytopathic effect, confirmation, Vero cells (AID 588727)
# Conditions: VEEV TC-83 cytopathic effect inhibition, at 20 µM
# [1] = stronger effect = higher value unless noted
# [2] = measured here: 10K pilot screen inhibition, stronger effect = higher value
smiles,measurement,setting,value
Cc1ccc2oc(=O)cc(/C=C/c3ccccc3)c2c1,inhibition,[1],0.72% (inactive)
Cc1ccccc1C(=O)NN1C(=O)CSC1=S,inhibition,[1],0.35% (inactive)
CCc1ccc(C2CC(=O)N(c3cccc(F)c3)C3=C2C(=O)OC3)cc1 (stereo not drawn),inhibition,[1],inactive
Cc1ccc(NC(=O)[C@H](Cc2ccccc2)NC(=O)[C@@H]2Cc3ccccc3CN2)c(C)c1,inhibition,[1],1.94% (inactive)
COc1ccccc1CNC(=O)[C@H](Cc1c[nH]c2ccccc12)NC(=O)[C@@H]1Cc2ccccc2CN1,inhibition,[1],0.04% (inactive)
CC(C)C[C@H](NC(=O)[C@@H]1Cc2ccccc2CN1)C(=O)Nc1ccc(C(C)C)cc1,inhibition,[1],0.75% (inactive)
Cc1ccc(NC(=O)[C@H](NC(=O)[C@@H]2Cc3ccccc3CN2)c2ccccc2)c(C)c1,inhibition,[1],1.71% (inactive)
Cc1cccc(NC(=O)[C@@H](CC(C)C)NC(=O)[C@@H]2Cc3ccccc3CN2)c1,inhibition,[1],inactive
Cc1cc(C)cc(NC(=O)[C@H](Cc2c[nH]c3ccccc23)NC(=O)[C@@H]2Cc3ccccc3CN2)c1,inhibition,[1],0.29% (inactive)
COc1ccc(CNC(=O)[C@H](Cc2c[nH]c3ccccc23)NC(=O)[C@@H]2Cc3ccccc3CN2)cc1,inhibition,[1],inactive
CC(NC(=O)[C@H](Cc1c[nH]c2ccccc12)NC(=O)[C@@H]1Cc2ccccc2CN1)c1ccccc1 (stereo partly drawn),inhibition,[1],inactive
O=C(O)c1cc(S(=O)(=O)Nc2cccc(S(=O)(=O)N3CCCC3)c2)ccc1Cl,inhibition,[1],0.74% (inactive)
Cc1ccc(C(=O)Nc2cccnc2Oc2ccc(Cl)cc2)cc1,inhibition,[1],7.89% (inactive)
O=C(O)c1ccc(Cl)c(S(=O)(=O)N(Cc2ccccc2)c2ccccc2Cl)c1,inhibition,[1],inactive
CCC(O)CC(C(=O)NNc1ccccc1)C(=O)NNc1ccccc1 (stereo not drawn),inhibition,stronger effect = higher value,1.75% (inactive)
same,inhibition,[2],1.77%
COc1ccc(OCc2cc(/C=N\NC(=O)c3ccccc3)ccc2OC)cc1,inhibition,[1],7.93% (inactive)
COc1cccc(NC(=O)[C@H](CC(C)C)NC(=O)[C@@H]2Cc3ccccc3CN2)c1,inhibition,[1],0.34% (inactive)
COc1cccc(NC(=O)[C@H](Cc2ccccc2)NC(=O)[C@@H]2Cc3ccccc3CN2)c1,inhibition,[1],2.9% (inactive)
Fc1ccccc1CSc1ncnc2c1ncn2C1CCCCO1 (stereo not drawn),inhibition,[1],4.89% (inactive)
c1ccc(CSc2ncnc3c2ncn3C2CCCCO2)cc1 (stereo not drawn),inhibition,[1],4.13% (inactive)
CCOC(=O)C1CCC(=O)C1 (stereo not drawn),inhibition,[1],0.89% (inactive)
Cn1c(CN2CCCCC2)nc2cc(NS(=O)(=O)c3ccc(F)cc3)ccc21,inhibition,[1],0.17% (inactive)
C#CCN(C[C@@H]1[C@@H](OC(=O)Nc2cccs2)[C@@H](OC(=O)Nc2cccs2)Cn2c(=O)n(CCCCCC)c(=O)n21)S(=O)(=O)c1ccc(C)cc1,inhibition,[1],inactive
C#CCN(C[C@@H]1[C@@H](OC(=O)NC2CC2)[C@@H](OC(=O)NC2CC2)Cn2c(=O)ccc(=O)n21)S(=O)(=O)c1ccc(C)cc1,inhibition,[1],0.49% (inactive)
COc1ccc(-c2c3c(=O)n(C)c(=O)n(C)c3cn2Cc2cccnc2)cc1,inhibition,stronger effect = higher value,1.95% (inactive)
same,inhibition,[2],1.55%
CC(C)=CCN1CCN(Cc2coc3ccc(C)cc3c2=O)CC1CCO (stereo not drawn),inhibition,[1],0.54% (inactive)
Cc1ccc2nc(NC(=O)Cn3nc(C)c([N+](=O)[O-])c3C)sc2c1,inhibition,[1],5.1% (inactive)
CN1CCN(C(=O)N2c3ccccc3C=Cc3ccccc32)CC1,inhibition,[1],0.28% (inactive)
CN(C)CCCNC(=O)c1cc2sc3ccccc3c2s1,inhibition,[1],0.94% (inactive)
COCCNC(=O)c1cc2sc3ccccc3c2s1,inhibition,[1],3.33% (inactive)
O=C1/C(=C/c2cccs2)SC(=S)N1CC(=O)N1CCCCC1CCO (stereo not drawn),inhibition,[1],2.22% (inactive)
COC(=O)C/C=C/N(Cc1ccccc1OC)S(=O)(=O)CCl,inhibition,[1],inactive
CN(C)c1ccc(NC2=C(Cl)C(=O)c3ccccc3C2=O)cc1,inhibition,[1],2.81% (inactive)
COc1ccc(NC2=C(NC(C)=O)C(=O)c3ccccc3C2=O)cc1,inhibition,[1],inactive
O=C(Nc1ccc2ccccc2c1)c1ccccc1[N+](=O)[O-],inhibition,[1],0.3% (inactive)
O=C(NC(=S)NCCN1CCOCC1)c1cccc(Cl)c1,inhibition,[1],2.05% (inactive)
O=S(=O)(NCC1CN(S(=O)(=O)c2c(F)cccc2F)C1)c1ccc2c(c1)OCCO2,inhibition,[1],0.08% (inactive)
COc1ccc(OC)c(Nc2nc(=O)c3cccnc3s2)c1,inhibition,[1],4.47% (inactive)
CC(=O)c1cccc(Nc2nc(=O)c3cccnc3s2)c1,inhibition,[1],3.68% (inactive)
Cc1ccc(Nc2nc(=O)c3cccnc3s2)cc1,inhibition,[1],inactive
CC(=O)c1ccc(Nc2nc(=O)c3cccnc3s2)cc1,inhibition,[1],2.57% (inactive)
COCOCCn1cc(CN2CCS(=O)(=O)N(Cc3ccc(-c4cccc(CO)c4)cc3)C(CC(C)C)C2=O)nn1 (stereo not drawn),inhibition,[1],6.1% (inactive)
CCOC(=O)[C@@H]1[C@H]2COc3ccc(Br)cc3[C@@H]2N2C(=O)N(c3cccc(Cl)c3)C(=O)[C@]12C,inhibition,[1],inactive
CCOC(=O)C1=C(NC(=S)NC(=O)c2ccccc2)c2ccccc2CC1(C)CC (stereo not drawn),inhibition,stronger effect = higher value,11.4% (inactive)
same,inhibition,[2],20.8%
CCOC(=O)C1=C(N)c2ccccc2CC1C(C)C (stereo not drawn),inhibition,[1],inactive
CN1CCN(C(=O)c2ccc3c(c2)N(Cc2cccc(Cl)c2)C(=O)c2ccccc2S3(=O)=O)CC1,inhibition,[1],inactive
O=C(c1ccc2c(c1)N(Cc1ccc(F)cc1)C(=O)c1ccccc1S2(=O)=O)N1CCN(c2ccccn2)CC1,inhibition,[1],8.23% (inactive)
Cc1ccc(C(=O)N2CCN(c3ccccn3)CC2)cc1C,inhibition,[1],1.05% (inactive)
Cc1ccc(C)c(CN2C(=O)c3ccccc3S(=O)(=O)c3ccc(C(=O)N4CCN(C)CC4)cc32)c1,inhibition,[1],0.5% (inactive)
CC(=O)C(=Nc1cccc(Cl)c1)NNc1ccccc1C,inhibition,[1],inactive
O=C(C[n+]1cccc(NC(=O)c2ccccc2)c1)c1cccc([N+](=O)[O-])c1,inhibition,[1],inactive
CC(=O)Nc1ccc(C(=O)OCC(=O)c2cccc([N+](=O)[O-])c2)cc1,inhibition,[1],0.91% (inactive)
CCOC(=O)C1=C(COC(=O)c2cccc(NC(C)=O)c2)NC(=O)NC1C (stereo not drawn),inhibition,[1],1.96% (inactive)
CCOC(=O)Cn1c(S(=O)(=O)Cc2ccc(F)cc2)nc(-c2ccccc2)c1-c1ccccc1,inhibition,[1],5.03% (inactive)
C#CCn1c(S(=O)(=O)Cc2ccccc2Cl)nc(-c2ccccc2)c1-c1ccccc1,inhibition,[1],1.45% (inactive)
C#CCn1c(S(=O)(=O)Cc2ccc(OC)cc2)nc(-c2ccccc2)c1-c1ccccc1,inhibition,[1],0.79% (inactive)
CCOC(=O)Cn1c(S(=O)(=O)Cc2cccc(F)c2)nc(-c2ccccc2)c1-c1ccccc1,inhibition,[1],3.2% (inactive)
COC(=O)c1ccccc1-c1ccc(/C=N/Nc2nc(N3CCCC3)nc(N3CCCC3)n2)o1,inhibition,[1],9.1% (inactive)
COc1ccc(S(=O)(=O)N2CCCc3ccccc32)cc1OC,inhibition,[1],inactive
Cc1c(OCC(=O)N(C)C)ccc2c(-c3ccccc3)cc(=O)oc12,inhibition,[1],2.42% (inactive)
Cn1cccc1C(=O)NC(=O)COC(=O)c1ccc(S(C)(=O)=O)cc1,inhibition,[1],1.82% (inactive)
O=C(Nc1sc(-c2ccccc2)cc1C(=O)O)c1ccccc1,inhibition,[1],inactive
CCOC(=O)c1cc(-c2ccccc2)sc1NC(=O)C(C)(C)C,inhibition,[1],0.72% (inactive)
COC(=O)C1=C(CSCc2ccccc2)NC(=O)NC1c1cc(C)ccc1C (stereo not drawn),inhibition,[1],1.95% (inactive)
CNC(=S)Nc1ccc(-c2nc3ccc(C)cc3s2)cc1,inhibition,[1],5.72% (inactive)
CCC(C)(C)NC(=S)Nc1ccc(-c2nc3ccc(C)cc3s2)cc1,inhibition,[1],1.78% (inactive)
CCOC(=O)c1c(C)oc(NC(=O)CCl)c1C(=O)OCC,inhibition,[1],1.19% (inactive)
Cc1cc(C(=O)Nc2c(C)nn(Cc3ccccc3Cl)c2C)no1,inhibition,[1],1.51% (inactive)
Cc1nn(Cc2ccc(Cl)cc2)c(C)c1NC(=O)c1cc(C(C)C)on1,inhibition,[1],0.91% (inactive)
CNC(=O)c1cc(S(=O)(=O)Nc2ccc3c(c2)OCCO3)ccc1C,inhibition,[1],0.34% (inactive)
C#CCOCCOCCOCCNc1nc(OC)nc(N2CCN(C(=O)[C@H](CCC(=O)O)n3cc(C(N)CO)nn3)CC2)n1 (stereo partly drawn),inhibition,[1],1.77% (inactive)
CN1CCN(CC(=O)Nc2cc(N3CCOCC3)ccc2[N+](=O)[O-])CC1,inhibition,[1],0.32% (inactive)
Cc1c(CCO)c(=O)[nH]n1S(=O)(=O)c1ccc(F)cc1,inhibition,[1],inactive
Cc1c(CCO)c(=O)[nH]n1C(=O)c1ccc(F)cc1,inhibition,[1],0.71% (inactive)
CN1C(=O)C2(NCCc3c2[nH]c2ccccc32)c2ccccc21 (stereo not drawn),inhibition,[1],1.48% (inactive)
CC1=CC(C)(C)N2C(=O)C3(NCCc4c3[nH]c3ccccc43)c3cccc1c32 (stereo not drawn),inhibition,[1],0.24% (inactive)
Cn1cc([N+](=O)[O-])c(C(=O)Nc2ccc(C(=O)N3CCCCC3)cc2)n1,inhibition,[1],10.8% (inactive)
Cn1ncc([N+](=O)[O-])c1C(=O)Nc1ccc(C2CCCCC2)cc1,inhibition,[1],2.86% (inactive)
CCn1cc([N+](=O)[O-])c(C(=O)Nc2ccn(C34CC5CC(CC(C5)C3)C4)n2)n1,inhibition,[1],0.69% (inactive)
Cc1nn(C)c(C(=O)Nc2ccn(C34CC5CC(CC(C5)C3)C4)n2)c1[N+](=O)[O-],inhibition,[1],0.3% (inactive)
CCOc1ccc(S(=O)(=O)N2CCCCC2)cc1NC(=O)C1=COCCO1,inhibition,[1],10.1% (inactive)
O=C1NC2=C(C(=O)CCC2)C(c2ccc([N+](=O)[O-])cc2)N1 (stereo not drawn),inhibition,[1],inactive
O=C(c1cccc(S(=O)(=O)N2CCc3ccccc32)c1)N1CCOCC1,inhibition,[1],1.59% (inactive)
NS(=O)(=O)c1ccc(CNC(=O)c2cccc(S(=O)(=O)N3CCc4ccccc43)c2)cc1,inhibition,[1],2.16% (inactive)
CC(=O)N1CCN(C(=O)c2cccc(S(=O)(=O)N3c4ccccc4CC3C)c2)CC1 (stereo not drawn),inhibition,[1],inactive
COc1cc2c(cc1OC)CN(C(=O)c1cccc(S(=O)(=O)N(C)C)c1)CC2,inhibition,[1],1.42% (inactive)
COc1ccccc1N1CCN(C(=O)c2cccc(S(=O)(=O)N3c4ccccc4CC3C)c2)CC1 (stereo not drawn),inhibition,[1],5.41% (inactive)
CN(CC(=O)Nc1ccccc1Br)C(=O)c1cccc(S(=O)(=O)N2CCc3ccccc32)c1,inhibition,[1],7.03% (inactive)
COc1ccc(N2CCN(C(=O)c3cccc(S(=O)(=O)N4CCc5ccccc54)c3)CC2)cc1,inhibition,[1],4.71% (inactive)
O=C(c1cccc(S(=O)(=O)N2CCc3ccccc32)c1)N1CCc2ccccc2C1,inhibition,[1],6.28% (inactive)
